According to PubChem BioAssay AID434973 (Sanford-Burnham Center for Chemical Genomics, 2010):
The whole screen tested about 330,000 compounds, of which about 4,900 (1.5%) were called active. This excerpt belongs to a sample that is enriched for actives. Values without a mark were called inactive.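 How the source made its calls: active means inhibition above about 50% at the single test dose (limit read from the data); inactive means the rest.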

What follows are molecules tested against Sentrin-specific protease 7 (Homo sapiens) (UniProt Q9BQF6) (assay: SENP7 protease inhibitors, primary screen, biochemical, luminescence, uHTS (AID 434973;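 further: plate controls were DMSO with enzyme for no effect and no enzyme buffer wells for full effect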)). Conditions: recombinant SENP7, Z-RLRGG-aminoluciferin luminescence, 40 min; at 5 µM; hits give high values.

SMILES | inhibition
Cc1[nH]n(C(N)=S)c(=O)c1N=Nc1ccc(Cl)cc1Cl | 51.8% (active)
CCN(C(=O)C1CCCN(c2nc(-c3ccc(OC)cc3)no2)C1)c1ccc(OC)cc1 (stereo unspecified) | -0.167%
CCN1CCN(c2nc(Nc3cccc(F)c3)nc(N)c2[N+](=O)[O-])CC1 | -8.75%
Cc1c(Cl)c([N+](=O)[O-])nn1Cc1ccc(C(=O)N/N=C\c2cc(Cl)ccc2O)o1 | 10.1%
Cc1nonc1C(=O)N/N=C/c1ccc(O)cc1 | 98.8% (active)
CN(Cc1nc2ccccc2s1)C(=O)c1ccc(F)cc1 | 0.624%
COC(=O)c1oc2ccc(Br)cc2c1NC(C)=O | -6.53%
Brc1ccc(-c2nnc(-c3ccccc3)o2)o1 | 57.6% (active)
CCCCCCSc1ccc(-c2nc3ccc(Cl)cn3c2NCc2ccccc2)cc1 | -2.53%
Cc1ccccc1Nc1scc(-c2ccc(Br)cc2)[n+]1-c1ccccc1C | 0.441%
CS(=O)(=O)n1nc(-c2ccco2)nc1N | 3.45%
COc1cc(/C=N/NC(=O)CCc2n[nH]c(=O)[nH]c2=O)ccc1O | 2%
Cc1ccc(-n2ncc3c(Nc4cccc(C(=O)O)c4)ncnc32)cc1 | 92.6% (active)
CSc1ccc(C#N)cc1NC(=O)c1ccc(Cl)cc1 | 0.394%
CC(=O)c1sc(NC(=O)c2ccc(C)cc2)nc1C | 71.5% (active)
O=C(CCc1nc2sc3c(c2c(=O)[nH]1)CCCC3)NCC(=O)Nc1ccccc1Br | 2.2%
Cc1cc(N=Nc2ccc3ccccc3c2)ccc1O | 97.5% (active)
Cc1cccc(NC(=O)/C=C/c2ccc3c(c2)OCO3)n1 | 78% (active)
Cc1cccc(S(=O)(=O)N2CN(CC3CCCO3)c3nc4ccccc4nc32)c1 (stereo unspecified) | -0.481%
CC(=O)N1CCN(S(=O)(=O)c2c(F)cc(F)c(Cl)c2F)CC1 | 2.44%
CCOc1ccc(S(=O)(=O)Nc2nc3cc(OC)ccc3s2)cc1 | 6.2%
Cc1cccc(-c2noc(-c3ccc(F)cc3)n2)c1 | 94.2% (active)

SMILES | inhibition
O=C(/C=C/NCc1ccc(F)cc1)c1ccccc1 | 7.34%
C/C(=N\Nc1ncc(Cl)cc1Cl)c1cccs1 | 47.2%
O=C(COC(=O)c1ccccn1)NNC(=O)c1ccc([N+](=O)[O-])cc1 | 4.18%
COc1cc(SC)ccc1C(=O)N(Cc1ccccc1)c1ccccc1 | -1.54%
CCOC(=O)c1ccc(NC(=O)c2cc(=O)[nH]c3ccccc23)cc1 | 4.62%
Cn1c(=O)c2c(ncn2CC(=O)N/N=C/c2cn[nH]c2-c2ccc(F)cc2)n(C)c1=O | 1.2%
Cc1cc(NC(=O)C(C)N2C(=O)c3ccccc3S2(=O)=O)no1 (stereo unspecified) | 3.21%
Cc1cc2oc(=O)cc(CN3CCN(S(=O)(=O)c4cccs4)CC3)c2cc1C(C)C | 8.53%
O=C(CSc1ncn[nH]1)Nc1ccnc2ccccc12 | 11.7%
COc1ccc2c(CC(=O)OCC(=O)Nc3ccccc3[N+](=O)[O-])coc2c1 | -12%
O=C(Nc1ccc(Cl)cn1)c1ccc2c(c1)OCCO2 | 82.6% (active)
COc1ccc(-n2nnnc2SCC(=O)c2ccc(OC)c(OC)c2)cc1 | 3.65%
COc1cccc(C(=O)Nc2ccc(N3CCCC3)cc2)c1 | 99.4% (active)
COc1cc(C(=O)NCC2(c3ccccc3)CCCC2)ccc1OC(C)C | 11.3%
COc1ccc(C(=O)NC2=NCCS2)c(OC)c1 | 24.6%
CC(C)NC(=O)c1ccc(Sc2ccccc2)c([N+](=O)[O-])c1 | 4.52%
COC(=O)c1ccc(NCC(=O)N2CCCCCC2)cc1 | -4.94%
Cc1ccsc1C(=O)OCC(=O)c1cc(C)n(CC2CCCO2)c1C (stereo unspecified) | 94.5% (active)
CCN1C[C@@H]2[C@@H]3C(=O)N(Cc4ccccc4)C(=O)[C@@H]3[C@](Cc3ccccc3)(C(=O)OC)N2C1=NC1CCCCC1 | 8.17%
CC(C)C(=O)Nc1cccc(C(=O)Nc2ccc3c(c2)OCO3)c1 | 34.3%
NC(=O)C1CCN(C(=O)c2ccc(F)c(S(=O)(=O)N3CCOCC3)c2)CC1 | 10.4%
O=C(NCc1cccnc1)c1cccnc1Sc1ccc(Cl)cc1 | 2.66%

SMILES | inhibition
O=C(Nc1cccc(C(=O)N2CCCC2)c1)c1ccccc1 | -13%
CC(=O)Oc1ccc(-c2nc3c(C)cccc3c(=O)o2)cc1 | -7.63%
COc1cc(Cl)c(C)cc1NC(=O)CN1CCCCCC1 | 7.89%
Cc1ccc(S(=O)(=O)N2CCOCC2)cc1NC(=O)CSc1nnc(N)s1 | -5.72%
COC(=O)c1sc(NC(=S)NC(=O)c2ccc(C)cc2)nc1C | 9.77%
CC1CN(c2cc(=O)n(-c3cccc(Br)c3)c(=O)[nH]2)CC(C)O1 (stereo unspecified) | 4.5%
Cc1c(NC(=S)NC(=O)CCc2ccccc2)c(=O)n(-c2ccccc2)n1C | -7.18%
CC1CCN(C(=O)c2ccc(CSc3ccc(Cl)cc3)cc2)CC1 | -2.26%
CC(=O)c1sc(N/N=C\c2ccc(C)cc2)nc1C | 17.2%
CCOC(=O)c1cc2cc3ccccc3cc2oc1=O | 7.03%
COc1ccccc1-c1nnc(-c2ccc(F)cc2)o1 | 50.3% (active)
COCCNc1cc(-c2ccccc2)nc2cc(-c3cccc(F)c3)nn12 | -7.71%
CN(C)c1ccc(/C=C/C(=O)c2ccc(O)cc2)cc1[N+](=O)[O-] | -14.8%
O=C(NC(=O)c1ccccc1)Nc1ccccc1O | 55.8% (active)
O=C(CC(O)(C(F)(F)F)C(F)(F)F)Nc1ccc(Cl)c(Cl)c1 | 2.83%
Cc1ccc(S(=O)(=O)NCC(=O)N(CC(=O)NC(C)(C)C)Cc2cccs2)cc1 | 0.604%
CC(=O)C1C(c2ccc(Cl)cc2)c2c(n[nH]c2C)CC1(C)O (stereo unspecified) | -1.26%
COc1ccc2oc(-c3cccc(NC(=O)CSc4ccc(Cl)cc4)c3)nc2c1 | -4.24%
Cc1ccc(-n2[nH]c(C)c(/C=N/NC(=O)c3cccc([N+](=O)[O-])c3)c2=O)cc1C | -1.05%
O=C(c1ccc(S(=O)(=O)c2ccccc2)cc1)N1CCCCCC1 | 3.58%
CCCCN(C(=O)C1=NN(c2cc(C)ccc2C)C(=O)CC1)c1c(N)n(CCC)c(=O)[nH]c1=O | 1.8%
CCCCOc1ccc(-c2nnc(-c3ccco3)o2)cc1 | 80.5% (active)
